# High-throughput results deposited in PubChem by Johns Hopkins Ion Channel Center.
# KCNQ2 inh – blocks the rat KCNQ2 potassium channel. O88943. CHO-K1 KCNQ2, FluxOR thallium flux, 20 min; stronger effect = lower value. B-score at 10 µM. actives 1.1% (n = 310,000). AID 2156;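 active means fluorescence ratio B-score at most minus 3 library SDs, with starting brightness B-score within 2 library SDs, cut at about -5.5 in these data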
# KCNQ2 enhance – enhances the rat KCNQ2 potassium channel | actives 0.54% (n = 310,000) | CHO-K1 KCNQ2, FluxOR thallium flux fluorescence; stronger effect = higher value | AID 2239 | O88943 | B-score at 10 µM;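 active means fluorescence ratio B-score at least 3 SD of library B-scores, with initial fluorescence B-score within 3 of them, cut at about 5.3 in these data; same plate scores as AID 2156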;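 further: B-score of peak minus minimum over baseline fluorescence ratio after K+ and Tl+ stimulus; positive B-score means potentiation of KCNQ2 with more thallium influx and brighter signal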
# Kir21 confirm – confirmation of mouse Kir2.1 potassium channel inhibitors. shares compounds with KCNQ2 enhance. Kir2.1-expressing cells, FluxOR thallium flux fluorescence; stronger effect = lower value. actives 41% (n = 2,300). Tl flux remaining, % of negative control (stronger effect = lower value), % at 10 µM. AID 2032;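 active means Primary-screen hit whose thallium flux fell at least 3 control SD below untreated wells in both duplicates, with normal baseline fluorescence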;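 further: 0% = blank wells without stimulus and 100% = stimulated no-compound controls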
# HEK293 Tl flux – counter-screen for Kir2.1 inhibitors: effect in parental HEK293 cells. shares compounds with KCNQ2 enhance. FluxOR thallium flux fluorescence; 0% = unstimulated blank wells. FluxOR signal as % of negative control (100 = no effect), % at 10 µM. actives 19% (n = 2,300);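 active means dye signal at least 3 control SD above or below untreated wells in both duplicates, raw fluorescence within 3, either direction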;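 further: percent is based on the flux ratio of peak minus minimum fluorescence over baseline F0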
# CHO-K1 ctr – alters thallium flux in parental CHO-K1 cells, KCNQ2 counter-screen | shares compounds with KCNQ2 enhance | FluxOR thallium flux fluorescence; zero = vehicle mean+3SD, 100% = vehicle-minus-blank window | activity increase over 3SD of controls, % at 10 µM | actives 43% (n = 1,200) | AID 2282;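 active means signal rise of at least 3 SD above the untreated control mean, in both duplicate wells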;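 further: counter screen of KCNQ2 potentiator hits so any rise reflects channel-independent effects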
# KCNQ1 pot spec – selectivity of KCNQ2 potentiators: effect on human KCNQ1. actives 28% (n = 1,200). shares compounds with KCNQ2 enhance. CHO KCNQ1 stable, FluxOR thallium flux fluorescence; beyond 3SD, as % of vehicle-control signal. activation over 3SD threshold, % at 10 µM. AID 2283;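 active means fluorescence ratio rise of at least 3 SD of vehicle wells above their mean, in both replicate wells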;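 further: 0% = vehicle mean plus 3 SD and 100% = vehicle minus unstimulated blank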
# KCNQ2 pot confirm – confirmation of rat KCNQ2 potassium channel potentiators; shares compounds with KCNQ2 enhance; CHO-KCNQ2 cells, FluxOR thallium flux fluorescence; potentiation, less the hit threshold, % at 10 µM; actives 68% (n = 1,200); AID 2287;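 active means fluorescence ratio rising 3 SD or more over the vehicle control mean in both replicates, plus primary screen hit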;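 further: peak minus minimum thallium fluorescence divided by baseline after K/Tl stimulus; 0% = vehicle mean plus 3 SD and 100% = vehicle minus unstimulated blank difference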
# Kir2-1 sel – tests whether KCNQ2 potentiators also affect mouse Kir2.1. shares compounds with KCNQ2 enhance. HEK293 Kir2.1, FluxOR thallium flux fluorescence. activity over 3SD threshold, % at 10 µM. actives 2% (n = 1,200);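 active means fluorescence ratio rise of at least 3 SD above the vehicle-control mean, seen in both replicates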;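 further: 0% = vehicle mean plus 3 SD and 100% = vehicle minus no-stimulus blank window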
# KCNQ2 W236L pot – KCNQ2 potentiators acting on retigabine-insensitive rat KCNQ2 W236L mutant | AID 2558 | CHO KCNQ2-W236L, automated patch clamp current | current increase over 3SD of negative controls (%), stronger effect = higher value, % at 25 µM | actives 10% (n = 940) | shares compounds with KCNQ2 enhance;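 active means current increase at least 3 SD of the untreated controls above them in both duplicate recordings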
# Target sequence (O88943 whole entry W236L, looked up): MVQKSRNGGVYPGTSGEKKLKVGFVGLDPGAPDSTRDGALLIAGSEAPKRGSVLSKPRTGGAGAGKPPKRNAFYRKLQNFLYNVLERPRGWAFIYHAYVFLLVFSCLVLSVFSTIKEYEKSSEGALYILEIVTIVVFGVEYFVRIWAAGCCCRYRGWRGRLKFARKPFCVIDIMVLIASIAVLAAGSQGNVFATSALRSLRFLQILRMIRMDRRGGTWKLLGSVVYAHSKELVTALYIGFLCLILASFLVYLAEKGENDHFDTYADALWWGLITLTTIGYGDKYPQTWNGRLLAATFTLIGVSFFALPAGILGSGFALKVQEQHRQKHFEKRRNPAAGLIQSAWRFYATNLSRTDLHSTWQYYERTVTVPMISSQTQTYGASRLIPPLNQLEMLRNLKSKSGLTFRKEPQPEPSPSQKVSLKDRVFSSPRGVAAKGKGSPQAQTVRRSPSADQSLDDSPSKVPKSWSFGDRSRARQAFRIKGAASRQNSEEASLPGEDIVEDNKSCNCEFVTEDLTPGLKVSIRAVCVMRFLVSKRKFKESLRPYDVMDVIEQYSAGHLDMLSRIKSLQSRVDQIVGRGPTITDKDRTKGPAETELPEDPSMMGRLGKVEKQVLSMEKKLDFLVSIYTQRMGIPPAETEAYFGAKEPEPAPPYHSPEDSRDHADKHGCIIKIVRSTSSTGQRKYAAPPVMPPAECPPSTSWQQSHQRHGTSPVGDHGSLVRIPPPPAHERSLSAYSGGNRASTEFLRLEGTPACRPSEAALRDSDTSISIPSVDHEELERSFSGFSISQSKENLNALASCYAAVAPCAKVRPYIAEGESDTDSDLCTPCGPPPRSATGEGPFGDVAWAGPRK
# An asterisk follows results filed as active; i = inactive; · = no result shown. Compounds with a hit are over-represented: about 1.6% of the library has one in this group of screens.
SMILES,KCNQ2 inh,KCNQ2 enhance,Kir21 confirm,HEK293 Tl flux,others
CCc1nc(SCC(=O)c2ccccc2)c2c(=O)n(C)c(=O)n(C)c2n1,i,5.4*,i,i,CHO-K1 ctr=-25;KCNQ1 pot spec=-19;KCNQ2 pot confirm=5.8*;Kir2-1 sel=-23;KCNQ2 W236L pot=i
O=C(COc1ccc2c(c1)OCO2)Nc1ccccc1F,i,·,·,·,
COc1ccc(C(C)C)cc1S(=O)(=O)N1CCN(C)CC1,i,13*,i,i,CHO-K1 ctr=48*;KCNQ1 pot spec=-9;KCNQ2 pot confirm=-18;Kir2-1 sel=-36
CCCCN(C(=O)Cc1coc2cc(C)c(C)cc12)c1c(N)n(Cc2ccccc2)c(=O)[nH]c1=O,i,0.48,·,·,
Nc1c(C(=O)c2ccc(Br)cc2)oc2ccccc12,i,1.5,·,·,
C=CCNC(=O)COc1coc(CN2CCN(C(=O)c3ccco3)CC2)cc1=O,i,·,·,·,
CC1=C(CC(=O)NCC(=O)NCC(=O)O)c2cc(F)ccc2/C1=C/c1ccc(S(C)=O)cc1 (configuration not stated),i,·,·,·,
Cc1c(NC(=O)CSc2ccccc2Cl)c(=O)n(-c2ccccc2)n1C,i,·,·,·,
O=C(CSc1ncn[nH]1)NNC(=O)c1ccccc1,i,0.97,·,·,
Fc1ccccc1C1c2cccn2CCN1C(=S)Nc1ccc(Br)cc1 (configuration not stated),i,·,·,·,
Cc1nc(N2CCN(Cc3ccccc3)CC2)nc2c1C(=O)CC(C)C2 (configuration not stated),i,·,65%*,i,
CC(C)(CNC(=O)c1cc2c(s1)CCCC2)N1CCOCC1,i,1,·,·,
O=[N+]([O-])c1ccc(NCCNS(=O)(=O)c2ccccc2)c(C(F)(F)F)c1,i,·,i,i,
CC1CN(c2ccccc2)CCN1C(=O)c1cc(COc2c(F)cccc2F)on1 (configuration not stated),i,1.3,·,·,
CC(C)(C)c1nc(SCC(=O)NCc2ccco2)c2ccccc2n1,i,0.34,·,·,
Cc1ccc(C(=O)Nc2cccc(C(=O)O)c2)cc1,i,1.5,·,·,
COc1cccc(-c2nc(CS(=O)(=O)CC(=O)NCCCc3ccccc3)c(C)o2)c1,i,·,·,·,
CC1CN(c2ccc([N+](=O)[O-])c(NCCOc3ccc(Cl)cc3)c2)CC(C)N1 (configuration not stated),-7*,-7,67%*,i,
O=C(CCC1CCCCC1)NNC(=O)NC12CC3CC(CC(C3)C1)C2,i,9.3*,i,i,CHO-K1 ctr=-22;KCNQ1 pot spec=-62;KCNQ2 pot confirm=12*;Kir2-1 sel=-32;KCNQ2 W236L pot=i
CC(NC(=O)CC12CC3CC(CC(C3)C1)C2)C(=O)O (configuration not stated),i,1.2,·,·,
O=C(N/N=C/C(Br)=C\c1ccccc1)c1cccs1,i,·,·,·,
Cc1ccc(CS/C(Nc2ccccc2C)=C(\C#N)C(=O)NCc2ccco2)c(C)c1,i,·,·,·,
O=C(NCc1ccc2c(c1)CCO2)Nc1cccc(C(F)(F)F)c1,i,7.1*,i,i,CHO-K1 ctr=3.1*;KCNQ1 pot spec=20*;KCNQ2 pot confirm=25*;Kir2-1 sel=-44;KCNQ2 W236L pot=i
CCCCCCCCCCCCCCCC[N+](C)(C)CC,i,·,52%*,i,
O=C(N/C(=C/c1ccco1)C(=O)N1CCOCC1)c1ccccc1Br,i,·,·,·,
SMILES,KCNQ2 inh,KCNQ2 enhance,Kir21 confirm,HEK293 Tl flux,others
O=C(NCCCN1CCCC1=O)c1cc(-c2ccc3c(c2)OCO3)nc2ccccc12,i,·,·,·,
O=[N+]([O-])c1c(Nc2ccccc2O)cc(Cl)c2nonc12,-16*,-16,71%*,46%*,
COc1cc(C(=O)NNc2nc3cc4c(cc3s2)OCO4)cc(OC)c1OC,i,12*,i,i,CHO-K1 ctr=-4;KCNQ1 pot spec=-41;KCNQ2 pot confirm=-9;Kir2-1 sel=-33
Cc1ccc(N(CC(=O)NC(C)C)C(=O)CCC(=O)Nc2nccs2)cc1C,i,0.01,·,·,
COc1cccc(CC(=O)Nc2cc(C(F)(F)F)ccc2N2CCCC2)c1,i,5.4*,i,i,CHO-K1 ctr=-15;KCNQ1 pot spec=-22;KCNQ2 pot confirm=-1;Kir2-1 sel=-32;KCNQ2 W236L pot=i
Cn1c(CNC(=O)CCNC(=O)c2ccc(F)c(F)c2)cc(=O)n(C)c1=O,i,0.97,·,·,
Cc1ccc(C(=O)CSc2cc(C)nc(SCC(=O)c3ccccc3)n2)cc1,i,·,·,·,
CCCn1c(SCC(=O)N2CCN(CC)CC2)nc2c1c(=O)n(C)c(=O)n2C,i,1,·,·,
CC(COc1ccccc1Cc1ccccc1)N1CCCCC1 (configuration not stated),i,0.23,i,i,
O=C(N/N=C/c1ccc([N+](=O)[O-])cc1)c1cccs1,i,·,·,·,
Cn1c(SCCC#N)nnc1-c1ccc(F)cc1,i,0.45,·,·,
O=C(c1ccccn1)N1N=C2/C(=C/c3ccccc3)CCCC2C1c1ccccc1 (configuration not stated),i,·,·,·,
O=C(CCC(=O)Nc1nnc(C2CCCCC2)s1)Nc1ccc(F)cc1,i,0.82,·,·,
Cc1ccc([N+](=O)[O-])cc1NC(=O)CN(C(=O)c1ccccc1Cl)C1CCCCC1,i,·,·,·,
OCCCNCc1ccc(N(c2ccccc2)c2ccccc2)cc1,i,·,23%*,i,
CC[n+]1c(/C=C/c2ccc(N(C)C)cc2)ccc2ccccc21,-9.3*,-9.3,i,i,
COC(=O)c1cn(NC(=O)CC2CCCCC2)c(=O)c2ccccc12,i,14*,i,i,CHO-K1 ctr=-10;KCNQ1 pot spec=-15;KCNQ2 pot confirm=75*;Kir2-1 sel=-31;KCNQ2 W236L pot=i
CN1CCc2c(n(CC(O)CNCc3ccccc3)c3ccccc23)C1=O (configuration not stated),i,·,72%*,i,
CC(C)C[C@H](NC(=O)[C@@H]1Cc2ccccc2CN1)C(=O)Nc1ccc(C(C)C)cc1,i,·,·,·,
NC1=NC[C@H](c2ccccc2)N1CCCCC1CCCCC1,i,·,38%*,i,
COc1ccc2nc(Cl)c(C#N)cc2c1,i,·,·,·,
CCN1c2ccccc2-c2nc3ccccc3n2C1c1ccco1 (configuration not stated),i,·,i,i,
O=[N+]([O-])c1ccc(C(O)CSC(=S)N2CCCCC2)cc1 (configuration not stated),i,0.14,·,·,
COc1cc(OC)c(OC)cc1CNc1cc(C)ccc1OC,i,·,54%*,i,
CN(C(=O)COC(=O)c1ccccc1NCCO)C1CCS(=O)(=O)C1 (configuration not stated),i,·,·,·,
C/C(=N\NC(=S)NCCc1ccccc1)c1ccc(Cl)cc1Cl,i,6.2*,i,i,CHO-K1 ctr=12*;KCNQ1 pot spec=-25;KCNQ2 pot confirm=-10;Kir2-1 sel=-24
COc1coc(C(O)CN)cc1=O (configuration not stated),i,0.73,·,·,
COC(=O)C1=C(C)N(Cc2ccccc2)C(=NCc2ccccc2)N[C@H]1c1cccc(F)c1,i,·,19%*,i,
O=C(O)c1cnn(-c2nc(-c3ccc(Cl)c(Cl)c3)cs2)c1C(F)(F)F,i,3.6,i,i,
